Substitutions are numbered along the chain they refer to. In all, about 24,000 sequences were measured (“enrichment r”: median about 0.99, highest 2% from about 3.7 on). What follows is part of a selection rich in the highest values, with near analogues and random picks from the rest.

Results on 19 molecules are retold here after publication PMC12136788.

To fix the notation:
T1: UNK ZnF1-3 (human, UniProt Q9C0B0 31-174)
T1 sequence: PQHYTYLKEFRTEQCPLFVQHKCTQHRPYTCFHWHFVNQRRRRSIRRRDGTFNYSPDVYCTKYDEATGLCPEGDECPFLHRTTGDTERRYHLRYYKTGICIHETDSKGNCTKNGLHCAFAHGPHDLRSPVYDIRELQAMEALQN

B1: chr14:78183846:78183847:+_ENSG00000119705_ENST00000557342|hu_hu|hu_hu_hu_mus_False|18_98 (ssRNA)
RNA: GGGAGUUCUACAGUCCGACGAUCUCUCAGAAAUCUUUCUUUCUUUUAUGUUUGAGCUCCGUGCAAAGCCUUUGCUCUUUGAGCUUGAACGUGGAUCUAUGGGAGGGAAAGCACUGUAUUUUCCUGUAAUUUUUUUUUUAAAGACAACAGAGGAUUGAGCAUCA
B2: chr7:135123436:135123437:+_ENSMUSG00000030795_ENSMUST00000077609|mus_mus|FALSE|FALSE (ssRNA)
RNA: GGGAGUUCUACAGUCCGACGAUCGCCUCCGCGACCAUUUCCACCACCCCGAUUGAAGUCAGCUCGGCGGGUAGCAAAUGAAACUUUAAUAGGAUUCCCAGAGAAUUCUUUACCAUCAAACCAGUCGAUAGCUGCUUUAGCAGACAACAGAGGAUUGAGCAUCA
B3: 18916218_18916338_822_CDS_ENSMUSG00000020160_ENSMUST00000068264|mouse|control|control (ssRNA)
RNA: GGGAGUUCUACAGUCCGACGAUCGUGCGGGUACUGAUGCGAGUGCAGAGGAGGCCCGUGGUUCAGGUGGUGGACCGGUUGCAUGGACCUGGCUGCAUGCGGGUCCCCAUACAUCGUGGAGGGGAUGCCUACUCCAUCCAUACCCAACAGAGGAUUGAGCAUCA
B4: chr11:2981123:2981124:-_ENSG00000205531_ENST00000380542|hu_mus|FALSE|FALSE (ssRNA)
RNA: GGGAGUUCUACAGUCCGACGAUCCUUGUACGUUUUCGUCAGGACAGGAUUGGUGAAGUAGUCGUUGGGUUCAAAGUGAAACUCUAGCACAAAAGACAUAGGUUGUCCAGGGUCUGAAAACUUCACUUUAAUAUCCUGCAGAUGCAACAGAGGAUUGAGCAUCA
B5: chr6:155153589:155153590:+_ENSG00000213079_ENST00000417268|hu_hu|motif|central (ssRNA)
RNA: GGGAGUUCUACAGUCCGACGAUCAGUAACAUUGUCUACGCUUUGUCUUCCAGGAGCUAAAAAAGGUCUUUCUGGUUGACGGAAAAUAUCUCCUGGAGGAAAAGGUCCACGGGGUGGUGGAUGAAGAGCUGAAUCAAGUACCGACAACAGAGGAUUGAGCAUCA
B6: chr1:161298228:161298229:+_ENSG00000143252_ENST00000367975|hu_hu|motif|central (ssRNA)
RNA: GGGAGUUCUACAGUCCGACGAUCCAUGGGAAGAGACCAACUGUAGAUAGUAAUGUGGGGAGACAGAGGACGGUUUGAACCGGUAUUCUUAUUCCAGAACCGCUCCAUCUCUUCUUUGGCCGUGGUUCCCAAAGGAACAGCAUUCAACAGAGGAUUGAGCAUCA
B7: 32561585_32561705_2007_CDS_ENSG00000100852_ENST00000539826|human|control|control (ssRNA)
RNA: GGGAGUUCUACAGUCCGACGAUCUAGUUCUUGGGCAAGGCCAUCCUUCCCUAAAAUAAAAAGGUUAACUUUAUCUAUAUUGGUACUAUCGUGAUAUAAUCUUAAGCGGCCAUGAUCCAACUGUAAAAGACUACUAGCAAGUAACAACAGAGGAUUGAGCAUCA
B8: chr3:139076767:139076768:-_ENSG00000184432_ENST00000507777|hu_mus|motif|central (ssRNA)
RNA: GGGAGUUCUACAGUCCGACGAUCACUUUAAUCAUCCAGAAUAUCUUCAUCCAGAUUAAUGUCUGUUGUGUCAAUAUCCUCGGAUUCCAAGUUAUCCAAAUCAACUUCUAGUUCUAGUAAACUCUUUUCUUCUUUGUGGGUAGUCAACAGAGGAUUGAGCAUCA
B9: chr15:100049815:100049816:+_ENSMUSG00000023026_ENSMUST00000100203|mus_hu|FALSE|FALSE (ssRNA)
RNA: GGGAGUUCUACAGUCCGACGAUCAAUGAGUUAAUAGAACACUGUCCAGCCAGAUGUUAAAUUUAAAAACGUAUAUCUAGUCUAACUUCAAAUAAAUAAAAAAACUUUAUACAUAAUUACACAGUACUGUAGUUUGAAUUUGACCAACAGAGGAUUGAGCAUCA
B10: chr15:100049815:100049816:+_ENSMUSG00000023026_ENSMUST00000100203|mus_mus|motif|central (ssRNA)
RNA: GGGAGUUCUACAGUCCGACGAUCAAUGAGUUAAUAGAACACUGUCCAGCCAGAUGUUAAAUUUAAAAAUGUAUAUCGGACCGGAUUUCAAAUAAAUAAAAAAACCUUUAUACAUAAUUACACAGUACUAUAGUUUGAAUUGGACAACAGAGGAUUGAGCAUCA
B11: chr1:58468927:58468928:-_ENSMUSG00000026034_ENSMUST00000148330|mus_mus|mus_mus_mus_hu_False|1_68 (ssRNA)
RNA: GGGAGUUCUACAGUCCGACGAUCAAUUACUGAAAAAGAUGUUCAUUACCUUAGCUAUGUACUUAAUUUAAUAAAGCACCCAAACAAAAUAAACAUGGCAAUAUAAAAAUGUUAAGAAUUUACAAAGCUGUACAAAAAGACUGACAACAGAGGAUUGAGCAUCA
B12: chr1:58468927:58468928:-_ENSMUSG00000026034_ENSMUST00000148330|mus_mus|mus_mus_mus_hu_False|28_68 (ssRNA)
RNA: B11 RNA with U109G, G110C, U112A, A113U, G115C, A137U, G138A, G142U
B13: chr10:33190432:33190433:-_ENSG00000150093_ENST00000302278|hu_mus|hu_hu_hu_mus_True|28_68 (ssRNA)
RNA: GGGAGUUCUACAGUCCGACGAUCUACAUUUUCCAAACCUGCAUGUGAAUAAAACCCUGGCCACAGAGCCCUAAAGCUACCCUACUGUGACUAAGAUGCUGCUGCUGUUGCAUUCAGGUUGCAAAAUCCGCCUGAGUAGGAUUCCAACAGAGGAUUGAGCAUCA
B14: chr1:58468927:58468928:-_ENSMUSG00000026034_ENSMUST00000148330|mus_mus|mus_mus_mus_hu_False|58_68 (ssRNA)
RNA: B11 RNA with C78U, C80U, C84A, A137U, G138A, G142U
B15: chr1:58468927:58468928:-_ENSMUSG00000026034_ENSMUST00000148330|mus_mus|mus_mus_mus_hu_False|18_68 (ssRNA)
RNA: B11 RNA with U118A, U119A, C122A, A123C, A124U, A125U, G126A, A137U, G138A, G142U
B16: chr1:58468927:58468928:-_ENSMUSG00000026034_ENSMUST00000148330|mus_mus|mus_mus_mus_hu_False|68_68 (ssRNA)
RNA: B11 RNA with A137U, G138A, G142U
B17: chr5:38529146:38529147:-_ENSMUSG00000029126_ENSMUST00000031009|mus_mus|FALSE|FALSE (ssRNA)
RNA: GGGAGUUCUACAGUCCGACGAUCAGAAAAGCUAAAGUAGCCCUGGCUUACCCAAAAUUACAUUUCACUUUGCCCACUGGCUAAUAAAACAAAACAAAACAAAACAAAAAACCCAAACUGCACCUGCAUUCAGGGCUGUACGUGCAACAGAGGAUUGAGCAUCA
B18: chr5:38529174:38529175:-_ENSMUSG00000029126_ENSMUST00000031009|mus_mus|FALSE|FALSE (ssRNA)
RNA: GGGAGUUCUACAGUCCGACGAUCGAAAAGCUAAAGUAGCCCUGGCUUACCCAAAAUUACAUUUCACUUUGCCCACUGGCUAAUAAAACAAAACAAAACAAAACAAAAAACCCAAACUGCACCUGCAUUCAGGGCUGUACGUGCCAACAGAGGAUUGAGCAUCA
B19: chr15:100049815:100049816:+_ENSMUSG00000023026_ENSMUST00000100203|mus_hu|motif|central (ssRNA)
RNA: B9 RNA with U77G, A78G, U82G, A83G

In this experiment the target is T1, UNK ZnF1-3. As to the kind of experiment: nsRBNS (natural sequence RNA bind-n-seq); RBNS binding buffer (assumed for nsRBNS): 25 mM Tris pH 7.5, 150 mM KCl, 3 mM MgCl2, 0.01% Triton X-100, 500 ug/ml BSA, 20 U/ml SUPERase-In, 4 C; UNK is unkempt and MSI1 is Musashi-1; names of the RNAs are library labels; protein concentration not given here; high values mean tight binding.
As for B1, the binding signal was found to be 0.693 enrichment R. Next, B2: 1.3 enrichment R.

For B3, the binding signal came to 0.98 enrichment R.

Molecule B4 gave a binding signal of 0.872 enrichment R.

Consider B5, for which the binding signal was 0.663 enrichment R. Molecule B6 gave a binding signal of 1.08 enrichment R. Next, B7: 1.31 enrichment R; B8: 0.449 enrichment R; B9: 1.95 enrichment R. With B10, the binding signal is 2.23 enrichment R. Then B11, with 1.68 enrichment R; and B12, with 0.868 enrichment R; and B13, with 1.01 enrichment R.

In turn, B14 gave a binding signal of 3.76 enrichment R. Next, B15: 3.68 enrichment R; B16: 1.87 enrichment R. Next, B17: 4.49 enrichment R.

B18 displayed a binding signal of 1.5 enrichment R. Next, B19: 4.96 enrichment R.
